Test results reported in PubChem BioAssay (EPA / NIEHS).
Records with an inconclusive call do not appear. The source made the active and inactive calls. How the source made its calls, unless noted: active means hit-call score of the fitted dose curve at least 0.9, where 1 is the maximum; inactive means score below 0.9.

Assays:
[1] = biological target: human Peroxisome Proliferator-activated Receptor alpha (PPARa), PPARA (gene 5465) (UniProt Q07869); experiment: ATG_PPARa_TRANS: Attagene TRANS-FACTORIAL HepG2 Assay for human Peroxisome Proliferator-activated Receptor alpha (PPARa) (AID 2283001; active means hit-call score of the fitted dose curve at least 0.9, where 1 is the maximum;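 on AC50: potency for gain of reporter signal over DMSO so agonist or activator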)
In short: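 Measures transcriptional activity of an exogenous chimeric PPARa-Gal4 protein in transiently transfected HepG2 cells after 24 h dosing. Reporter mRNA quantified via RT-PCR and capillary electrophoresis; DMSO served as negative control.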

[2] = read-out: Intercellular Adhesion Molecule 1 (ICAM1), ICAM1 (gene 3383); experiment: BSK_3C_ICAM1: BioMAP Diversity Plus: 3C Assay for Intercellular Adhesion Molecule 1 (ICAM1) Biomarker Activity (AID 2283003); details: primary human endothelial cells (HUVEC); actives raise or lower the signal
In short: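 Human vascular endothelial primary cells, 3C conditions, 24 h treatment. ICAM-1 by ELISA.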

[3] = biological target: Retinoic acid receptor alpha (Homo sapiens) (UniProt P10276); experiment: ATG_RARa_TRANS: Attagene TRANS-FACTORIAL HepG2 Assay for human Retinoic Acid Receptor alpha (RARa) (AID 2283005; active means hit-call score of the fitted dose curve at least 0.9, where 1 is the maximum)
Chain of Retinoic acid receptor alpha (Homo sapiens) (P10276 whole entry, looked up, the tested form may be a part): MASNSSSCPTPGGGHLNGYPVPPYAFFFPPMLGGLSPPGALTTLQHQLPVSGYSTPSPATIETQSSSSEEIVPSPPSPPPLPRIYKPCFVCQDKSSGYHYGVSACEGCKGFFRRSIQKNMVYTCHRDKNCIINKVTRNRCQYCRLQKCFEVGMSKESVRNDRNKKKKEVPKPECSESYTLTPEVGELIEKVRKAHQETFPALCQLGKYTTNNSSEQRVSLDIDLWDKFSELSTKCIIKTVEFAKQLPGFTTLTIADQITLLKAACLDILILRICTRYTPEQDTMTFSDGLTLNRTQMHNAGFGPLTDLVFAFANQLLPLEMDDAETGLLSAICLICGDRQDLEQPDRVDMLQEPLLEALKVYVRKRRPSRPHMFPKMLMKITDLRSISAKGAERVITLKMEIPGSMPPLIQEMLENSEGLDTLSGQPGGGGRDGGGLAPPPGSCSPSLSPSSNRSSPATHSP
In short: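 HepG2 transiently transfected with multiplex GAL4-UAS reporter units including a human RARa–GAL4 chimera; 24 h compound exposure. Reporter mRNA quantified by RT-PCR, 6-FAM labeling and capillary electrophoresis; gain of signal versus DMSO.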

[4] = BSK_3C_Proliferation: Cell Proliferation Assessment in the BioMAP Diversity Plus: 3C Assay (AID 2283006); details: primary human endothelial cells (HUVEC);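 on AC50: potency may reflect either rise or fall in cell number versus DMSO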
In short: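 Proliferation of human vascular endothelial primary cells after 48 h dosing, quantified as SRB-stained protein at 560 nm relative to DMSO.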

[5] = biological target: Peroxisome proliferator-activated receptor gamma (Homo sapiens) (UniProt P37231); experiment: ATG_PPARg_TRANS: Attagene TRANS-FACTORIAL HepG2 Assay for human Peroxisome Proliferator-activated Receptor-gamma (PPARg) (AID 2283007; active means hit-call score of the fitted dose curve at least 0.9, where 1 is the maximum)
Chain of Peroxisome proliferator-activated receptor gamma (Homo sapiens) (P37231 whole entry, looked up, the tested form may be a part): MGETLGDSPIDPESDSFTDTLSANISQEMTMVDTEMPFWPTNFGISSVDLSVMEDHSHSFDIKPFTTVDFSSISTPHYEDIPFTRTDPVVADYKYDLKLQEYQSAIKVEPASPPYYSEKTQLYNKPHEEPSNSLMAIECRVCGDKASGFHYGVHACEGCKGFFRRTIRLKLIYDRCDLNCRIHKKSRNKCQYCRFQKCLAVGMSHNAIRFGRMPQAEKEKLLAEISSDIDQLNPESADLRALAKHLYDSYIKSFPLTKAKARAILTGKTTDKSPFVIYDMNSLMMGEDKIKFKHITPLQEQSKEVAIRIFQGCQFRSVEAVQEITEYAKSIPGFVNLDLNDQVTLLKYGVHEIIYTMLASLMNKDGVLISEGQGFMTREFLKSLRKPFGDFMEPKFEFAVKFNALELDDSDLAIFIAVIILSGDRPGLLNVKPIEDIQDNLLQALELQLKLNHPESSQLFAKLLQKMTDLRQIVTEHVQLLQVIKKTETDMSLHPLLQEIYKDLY
In short: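 After 24 h of chemical exposure, transfected HepG2 cells carrying PPARγ-Gal4 chimera reporter constructs are lysed for RNA. Reporter transcripts are measured by RT-PCR and capillary electrophoresis with fluorescent labelling, and gain of signal is fitted versus DMSO.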

[6] = biological target: Nuclear receptor subfamily 1 group I member 2 (Homo sapiens) (UniProt O75469); experiment: ATG_PXR_TRANS: Attagene TRANS-FACTORIAL HepG2 Assay for human Pregnane X Receptor (PXR) (AID 2283008; active means hit-call score of the fitted dose curve at least 0.9, where 1 is the maximum)
Chain of Nuclear receptor subfamily 1 group I member 2 (Homo sapiens) (O75469 whole entry, looked up, the tested form may be a part): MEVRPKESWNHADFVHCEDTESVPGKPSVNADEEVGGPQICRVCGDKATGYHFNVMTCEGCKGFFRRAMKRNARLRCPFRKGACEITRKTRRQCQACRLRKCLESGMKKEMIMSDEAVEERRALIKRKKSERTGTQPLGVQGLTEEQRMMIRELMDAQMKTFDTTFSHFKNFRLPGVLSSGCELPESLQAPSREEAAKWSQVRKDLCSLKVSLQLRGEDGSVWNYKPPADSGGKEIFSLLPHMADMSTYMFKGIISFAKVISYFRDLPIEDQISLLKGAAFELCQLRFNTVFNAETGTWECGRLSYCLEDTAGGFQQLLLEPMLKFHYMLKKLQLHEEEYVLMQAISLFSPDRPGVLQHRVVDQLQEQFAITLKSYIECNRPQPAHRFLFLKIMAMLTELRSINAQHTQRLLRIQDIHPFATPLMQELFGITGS
In short: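 HepG2 cells transiently transfected with multiple reporter units, here a PXR-GAL4 chimera driving a GAL4-UAS reporter; 24 h compound exposure. Reporter mRNA measured by RT-PCR, FAM labelling and capillary electrophoresis; gain of signal fitted against DMSO baseline.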

[7] = biological target: human Retinoic Acid Receptor gamma (RARg), RARG (gene 5916) (UniProt P13631); experiment: ATG_RARg_TRANS: Attagene TRANS-FACTORIAL HepG2 Assay for human Retinoic Acid Receptor gamma (RARg) (AID 2283009; active means hit-call score of the fitted dose curve at least 0.9, where 1 is the maximum)
In short: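 HepG2, RARg-GAL4 TRANS system, 24 h exposure; reporter mRNA by RT-PCR + CE fluorescence; increase over DMSO.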

[8] = biological target: Retinoic acid receptor RXR-alpha (Homo sapiens) (UniProt P19793); experiment: ATG_RXRa_TRANS: Attagene TRANS-FACTORIAL HepG2 Assay for human Retinoid X Receptor alpha (RXRa) (AID 2283012; active means hit-call score of the fitted dose curve at least 0.9, where 1 is the maximum)
Chain of Retinoic acid receptor RXR-alpha (Homo sapiens) (P19793 whole entry, looked up, the tested form may be a part): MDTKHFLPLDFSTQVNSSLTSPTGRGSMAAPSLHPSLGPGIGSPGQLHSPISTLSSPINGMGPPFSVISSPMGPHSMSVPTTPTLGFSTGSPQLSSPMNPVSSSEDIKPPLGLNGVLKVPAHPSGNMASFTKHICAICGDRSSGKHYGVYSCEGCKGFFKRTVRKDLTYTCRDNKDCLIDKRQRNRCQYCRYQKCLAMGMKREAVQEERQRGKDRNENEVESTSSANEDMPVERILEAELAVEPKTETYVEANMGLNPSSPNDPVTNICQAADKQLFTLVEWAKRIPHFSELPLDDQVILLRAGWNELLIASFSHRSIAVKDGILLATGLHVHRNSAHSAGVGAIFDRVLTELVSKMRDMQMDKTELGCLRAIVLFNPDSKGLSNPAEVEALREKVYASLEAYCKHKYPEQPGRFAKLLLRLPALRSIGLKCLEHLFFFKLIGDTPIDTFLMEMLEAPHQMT
In short: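 Cells (HepG2) carried transiently transfected GAL4-responsive reporter units. Following a 24 h chemical incubation, reporter mRNA induction was read via RT-PCR fragment analysis; DMSO served as negative control and baseline.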

[9] = biological target: human Retinoid X Receptor beta (RXRb), RXRB (gene 6257) (UniProt P28702); experiment: ATG_RXRb_TRANS: Attagene TRANS-FACTORIAL HepG2 Assay for human Retinoid X Receptor beta (RXRb) (AID 2283013; active means hit-call score of the fitted dose curve at least 0.9, where 1 is the maximum)
Chain of human Retinoid X Receptor beta (RXRb), RXRB (gene 6257) (P28702 whole entry, looked up): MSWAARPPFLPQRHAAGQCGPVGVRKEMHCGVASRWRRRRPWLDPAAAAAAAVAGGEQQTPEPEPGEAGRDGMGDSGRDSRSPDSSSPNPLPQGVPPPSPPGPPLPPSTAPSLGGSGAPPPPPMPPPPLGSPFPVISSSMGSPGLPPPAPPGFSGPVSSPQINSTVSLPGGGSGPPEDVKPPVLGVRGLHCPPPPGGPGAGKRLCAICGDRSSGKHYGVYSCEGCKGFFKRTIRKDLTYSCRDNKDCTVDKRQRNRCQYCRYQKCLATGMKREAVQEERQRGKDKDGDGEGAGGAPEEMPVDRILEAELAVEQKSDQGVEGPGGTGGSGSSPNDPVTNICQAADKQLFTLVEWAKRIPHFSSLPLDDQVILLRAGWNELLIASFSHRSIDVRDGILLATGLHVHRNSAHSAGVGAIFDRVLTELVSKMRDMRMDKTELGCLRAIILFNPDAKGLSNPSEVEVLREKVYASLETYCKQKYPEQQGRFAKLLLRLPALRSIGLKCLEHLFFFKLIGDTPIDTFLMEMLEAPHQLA
In short: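 Multiplexed TRANS reporter assay in HepG2; 24 h dosing; reporter mRNA by RT-PCR/CE fluorescence; gain-of-signal relative to DMSO.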

[10] = read-out: E-selectin (Homo sapiens) (UniProt P16581); experiment: BSK_3C_Eselectin: BioMAP Diversity Plus: 3C Assay for Eselectin Biomarker Activity (AID 2283015); details: primary human endothelial cells (HUVEC); actives raise or lower the signal;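 further: cell surface E-selectin protein quantified by ELISA 24 h after dosing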
In short: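 Primary human umbilical vein endothelial cells (3C system) were dosed with chemical and cell-surface E-selectin measured by ELISA 24 h later. Bidirectional curve fitting used DMSO as negative control and baseline.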

[11] = read-out: Interleukin-1 alpha (IL1a), IL1A (gene 3552); experiment: BSK_BE3C_IL1a: BioMAP Diversity Plus: BE3C Assay for Interleukin-1 alpha (IL1a) Biomarker Activity (AID 2283016); details: primary human bronchial epithelial cells; actives raise or lower the signal
In short: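 Cultures of primary human bronchial epithelial cells receive test chemical. After 24 h, IL-1a is quantified by ELISA, while parallel wells are fixed in TCA and SRB-stained for total protein. Changes in either direction are fitted relative to DMSO.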

[12] = read-out: Monocyte Chemoattractant Protein-1 (MCP1), CCL2 (gene 6347); experiment: BSK_3C_MCP1: BioMAP Diversity Plus: 3C Assay for Monocyte Chemoattractant Protein-1 (MCP1) Biomarker Activity (AID 2283017); details: primary human endothelial cells (HUVEC); actives raise or lower the signal
In short: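 Primary human umbilical vein endothelial cells (3C system) were exposed to test chemical for 24 h, after which MCP-1 was quantified by ELISA. Activity was fitted bidirectionally against DMSO as negative control and baseline.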

[13] = read-out: Monocyte Chemoattractant Protein-1 (MCP1), CCL2 (gene 6347); experiment: BSK_4H_MCP1: BioMAP Diversity Plus: 4H Assay for Monocyte Chemoattractant Protein-1 (MCP1) Biomarker Activity (AID 2283018); details: primary human endothelial cells (HUVEC); actives raise or lower the signal
In short: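 Readout: MCP-1 ELISA on compound-treated HUVEC, sampled 24 h post-dosing. Baseline and negative control DMSO; bidirectional fit. Overt toxicity checked alongside by sulforhodamine B protein staining at time of biomarker measurement.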

[14] = read-out: Human Leukocyte Antigen - DR isotype (HLADR), HLA-DRA (gene 3122); experiment: BSK_3C_HLADR: BioMAP Diversity Plus: 3C Assay for Human Leukocyte Antigen - DR isotype (HLADR) Biomarker Activity (AID 2283019); details: primary human endothelial cells (HUVEC); actives raise or lower the signal
In short: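 Primary human umbilical vein endothelial cells (3C system) were dosed with compound and cell-surface HLA-DR was quantified by ELISA at 24 h. Activity was fitted bidirectionally against DMSO as negative control and baseline.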

[15] = read-out: Interleukin-8 (IL8), CXCL8 (gene 3576); experiment: BSK_3C_IL8: BioMAP Diversity Plus: 3C Assay for Interleukin-8 (IL8) Biomarker Activity (AID 2283020); details: primary human endothelial cells (HUVEC); actives raise or lower the signal
In short: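 Human vascular endothelial cells (umbilical vein) in the 3C system; IL-8 level detected by ELISA at 24 h post-dose, with DMSO as baseline.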

[16] = read-out: Monokine induced gamma interferon (MIG), CXCL9 (gene 4283); experiment: BSK_3C_MIG: BioMAP Diversity Plus: 3C Assay for Monokine induced gamma interferon (MIG) Biomarker Activity (AID 2283021); details: primary human endothelial cells (HUVEC); actives raise or lower the signal
In short: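 After 24 h of treatment, human umbilical vein endothelial cultures (3C system) had their MIG biomarker level determined by ELISA, with DMSO serving as negative control.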

[17] = biological target: human Peroxisome Proliferator-activated Receptor delta (PPARd), PPARD (gene 5467) (UniProt Q03181); experiment: ATG_PPARd_TRANS: Attagene TRANS-FACTORIAL HepG2 Assay for human Peroxisome Proliferator-activated Receptor delta (PPARd) (AID 2283002; active means hit-call score of the fitted dose curve at least 0.9, where 1 is the maximum)
Chain of human Peroxisome Proliferator-activated Receptor delta (PPARd), PPARD (gene 5467) (Q03181 whole entry, looked up, the tested form may be a part): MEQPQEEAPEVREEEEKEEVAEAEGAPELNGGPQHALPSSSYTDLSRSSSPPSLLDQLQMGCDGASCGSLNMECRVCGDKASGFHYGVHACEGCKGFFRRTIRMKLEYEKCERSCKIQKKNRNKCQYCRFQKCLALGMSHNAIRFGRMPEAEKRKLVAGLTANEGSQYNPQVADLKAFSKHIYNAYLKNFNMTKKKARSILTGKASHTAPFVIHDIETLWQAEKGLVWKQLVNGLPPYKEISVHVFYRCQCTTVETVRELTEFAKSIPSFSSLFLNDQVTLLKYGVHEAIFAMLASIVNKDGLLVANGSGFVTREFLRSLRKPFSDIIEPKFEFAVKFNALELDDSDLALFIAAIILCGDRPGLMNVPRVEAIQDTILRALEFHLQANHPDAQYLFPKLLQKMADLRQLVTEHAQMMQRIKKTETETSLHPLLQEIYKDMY
In short: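 Fluorescence from capillary electrophoresis of labelled RT-PCR reporter fragments gives the signal; DMSO sets baseline. Cells: HepG2 transiently carrying GAL4-UAS reporter units plus chimeric nuclear receptor-Gal4 proteins, exposed to chemicals for 24 h.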

[18] = biological target: human RAR-related Orphan Receptor beta (RORb), RORB (gene 6096) (UniProt Q92753); experiment: ATG_RORb_TRANS: Attagene TRANS-FACTORIAL HepG2 Assay for human RAR-related Orphan Receptor beta (RORb) (AID 2283010; active means hit-call score of the fitted dose curve at least 0.9, where 1 is the maximum)
Chain of human RAR-related Orphan Receptor beta (RORb), RORB (gene 6096) (Q92753 whole entry, looked up, the tested form may be a part): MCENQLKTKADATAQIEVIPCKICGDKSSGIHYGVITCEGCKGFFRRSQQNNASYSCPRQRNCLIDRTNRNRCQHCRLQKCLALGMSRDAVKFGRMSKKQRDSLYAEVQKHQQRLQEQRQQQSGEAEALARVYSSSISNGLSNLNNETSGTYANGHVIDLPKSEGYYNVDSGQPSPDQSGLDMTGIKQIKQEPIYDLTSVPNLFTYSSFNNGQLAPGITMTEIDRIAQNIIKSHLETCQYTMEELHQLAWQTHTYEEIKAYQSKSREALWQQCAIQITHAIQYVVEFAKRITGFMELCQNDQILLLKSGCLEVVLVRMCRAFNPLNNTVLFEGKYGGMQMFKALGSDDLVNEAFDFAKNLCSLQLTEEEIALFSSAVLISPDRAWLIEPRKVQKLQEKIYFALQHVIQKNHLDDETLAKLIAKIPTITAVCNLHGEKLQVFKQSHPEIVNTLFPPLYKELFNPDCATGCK
In short: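 In this TRANS-format test, human HepG2 cells express chimeric NR-Gal4 fusion proteins driving GAL4-UAS reporters. After 24 h dosing, reporter transcripts are measured by fluorescent RT-PCR/capillary electrophoresis, with DMSO as negative control.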

[19] = biological target: human Thyroid Receptor alpha (THRa1), THRA (gene 7067) (UniProt P10827); experiment: ATG_THRa1_TRANS: Attagene TRANS-FACTORIAL HepG2 Assay for human Thyroid Receptor alpha (THRa1) (AID 2283014; active means hit-call score of the fitted dose curve at least 0.9, where 1 is the maximum)
Chain of human Thyroid Receptor alpha (THRa1), THRA (gene 7067) (P10827 whole entry, looked up, the tested form may be a part): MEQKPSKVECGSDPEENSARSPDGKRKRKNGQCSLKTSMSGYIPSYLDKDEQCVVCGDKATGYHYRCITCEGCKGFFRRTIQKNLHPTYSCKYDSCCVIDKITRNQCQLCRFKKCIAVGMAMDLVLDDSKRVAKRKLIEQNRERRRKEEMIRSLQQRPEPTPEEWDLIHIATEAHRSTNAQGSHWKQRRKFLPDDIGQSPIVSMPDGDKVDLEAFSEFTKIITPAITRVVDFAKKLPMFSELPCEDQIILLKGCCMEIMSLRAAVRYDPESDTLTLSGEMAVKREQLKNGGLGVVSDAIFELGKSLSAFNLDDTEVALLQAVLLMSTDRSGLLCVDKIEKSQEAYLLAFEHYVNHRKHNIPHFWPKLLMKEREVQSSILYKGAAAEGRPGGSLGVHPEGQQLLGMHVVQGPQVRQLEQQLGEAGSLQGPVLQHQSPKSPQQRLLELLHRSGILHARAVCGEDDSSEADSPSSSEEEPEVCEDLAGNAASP
In short: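 HepG2 cells transiently transfected with multiplexed GAL4-UAS reporter units for exogenous chimeric THRa1-Gal4; reporter mRNA measured 24 h after dosing by RT-PCR, 6-FAM labelling, HpaI digestion and capillary electrophoresis. Gain-of-signal fitted versus DMSO baseline.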

[20] = biological target: human RAR-related Orphan Receptor gamma (RORg), RORC (gene 6097) (UniProt P51449); experiment: ATG_RORg_TRANS: Attagene TRANS-FACTORIAL HepG2 Assay for human RAR-related Orphan Receptor gamma (RORg) (AID 2283011; active means hit-call score of the fitted dose curve at least 0.9, where 1 is the maximum)
Chain of human RAR-related Orphan Receptor gamma (RORg), RORC (gene 6097) (P51449 whole entry, looked up, the tested form may be a part): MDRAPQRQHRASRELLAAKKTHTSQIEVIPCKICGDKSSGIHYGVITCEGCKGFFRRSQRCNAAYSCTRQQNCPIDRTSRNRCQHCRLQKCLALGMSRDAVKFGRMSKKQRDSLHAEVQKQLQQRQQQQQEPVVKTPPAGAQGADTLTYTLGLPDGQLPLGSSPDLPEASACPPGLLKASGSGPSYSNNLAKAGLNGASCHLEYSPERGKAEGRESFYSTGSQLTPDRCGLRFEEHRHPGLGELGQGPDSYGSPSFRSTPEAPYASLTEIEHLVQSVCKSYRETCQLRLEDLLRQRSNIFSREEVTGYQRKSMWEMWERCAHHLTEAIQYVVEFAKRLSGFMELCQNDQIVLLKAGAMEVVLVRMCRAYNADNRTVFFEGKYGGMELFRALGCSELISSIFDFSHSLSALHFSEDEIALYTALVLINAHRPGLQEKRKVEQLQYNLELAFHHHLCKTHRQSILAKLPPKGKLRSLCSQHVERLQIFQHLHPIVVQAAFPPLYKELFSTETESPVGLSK
In short: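 Readout: reporter transcript induction (RT-PCR, fluorescent primer extension, capillary electrophoresis) after 24 h compound exposure of transiently transfected HepG2 cells carrying a RORg-Gal4 chimera and GAL4-UAS reporters; DMSO served as baseline, with increasing signal fitted.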

Measured: AC50

Chain of E-selectin (Homo sapiens) (P16581 whole entry, looked up): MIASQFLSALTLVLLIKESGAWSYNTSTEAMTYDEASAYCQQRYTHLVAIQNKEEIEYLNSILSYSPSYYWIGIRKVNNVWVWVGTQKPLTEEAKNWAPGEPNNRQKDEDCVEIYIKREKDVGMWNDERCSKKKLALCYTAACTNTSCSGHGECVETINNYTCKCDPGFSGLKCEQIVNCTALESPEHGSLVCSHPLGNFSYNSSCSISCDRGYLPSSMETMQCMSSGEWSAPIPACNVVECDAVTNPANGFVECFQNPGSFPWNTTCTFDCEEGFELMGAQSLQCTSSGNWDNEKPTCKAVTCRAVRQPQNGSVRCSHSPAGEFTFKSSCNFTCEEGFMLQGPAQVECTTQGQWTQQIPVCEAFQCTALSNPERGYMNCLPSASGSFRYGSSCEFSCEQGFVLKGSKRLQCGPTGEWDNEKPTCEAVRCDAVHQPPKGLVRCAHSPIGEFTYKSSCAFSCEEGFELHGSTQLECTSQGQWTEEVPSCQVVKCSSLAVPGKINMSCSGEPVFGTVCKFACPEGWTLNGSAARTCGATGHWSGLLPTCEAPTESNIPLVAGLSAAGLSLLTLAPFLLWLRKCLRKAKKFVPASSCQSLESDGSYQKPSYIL

CC(=O)Oc1ccccc1C(=O)O
active: [5] 61.7 µM | [8] 127 µM | [9] 8.23 µM
not listed: [17] | [18] | [19] | [20]
inactive: all other assays above

Cc1ccc(C)c(O)c1C
not listed: [3] | [8] | [20]
inactive: all other assays above

Cc1oc(-c2ccccc2)nc1CCOc1cccc2c1ccn2CCC(=O)O
active: [1] 3.95 µM | [17] 4.28 µM | [5] 0.0142 µM | [6] 10.9 µM | [8] 44.9 µM | [9] 8.2 µM
not listed: [18] | [19]
inactive: all other assays above

CCCCCCCC=O
active: [5] 100 µM
not listed: [3] | [7] | [8] | [19] | [20]
inactive: all other assays above

Oc1ccc2ccccc2c1N=Nc1ccccc1
active: [5] 3.87 µM | [9] 6.33 µM
not listed: [8] | [17] | [20]
inactive: all other assays above

CN1CCN(Cc2cc(-c3ccc4[nH]c(=O)oc4c3)co2)[C@@H](c2ccc(F)cc2)C1
active: [4] 23.4 µM | [5] 42.4 µM | [12] 17.6 µM | [13] 3.68 µM | [14] 27.6 µM
not listed: [3] | [7] | [9] | [18] | [19] | [20]
inactive: all other assays above

C=CCOC(=O)c1ccccc1C(=O)OCC=C
not listed: [17] | [19] | [20]
inactive: all other assays above

CCCCN(CCCC)CCCC
not listed: [3] | [5] | [7] | [8] | [18] | [19]
inactive: all other assays above

CCCCCC(=O)O
not listed: [3] | [5] | [6] | [18] | [19] | [20]
inactive: all other assays above

CCNc1cccc(C)c1
not listed: [20]
inactive: all other assays above

C1CCC(SSC2CCCCC2)CC1
active: [4] 28.5 µM | [14] 20 µM
not listed: [3] | [18] | [20]
inactive: all other assays above

FC(F)(F)C(F)(F)C(F)(F)C(F)(F)C(F)(F)C(F)(F)CCI
not listed: [5] | [19]
inactive: all other assays above

COc1ccc(C)cc1N
not listed: [3] | [6] | [8] | [9] | [18]
inactive: all other assays above

COc1cc(/C=C/C(=O)CC(=O)/C=C/c2ccc(O)c(OC)c2)ccc1O
active: [5] 8 µM
inactive: [1] | [17] | [3] | [6] | [7] | [8]

Oc1ccc2c(c1)OC[C@@H](N1CCC(O)(c3ccc(F)cc3)CC1)[C@H]2O
active: [5] 16.5 µM | [6] 13.6 µM
not listed: [18] | [19] | [20]
inactive: all other assays above

Cc1c(C(=O)O)c(O)cc2c1C(=O)c1c(O)c([C@@H]3O[C@H](CO)[C@@H](O)[C@H](O)[C@H]3O)c(O)c(O)c1C2=O
not listed: [6] | [8] | [17] | [19] | [20]
inactive: all other assays above
